Hits are enriched below; roughly 5.8% of the tested compounds scored in any of these assays.
MCF10A rerep: A quantitative high throughput screen for small molecules that induce DNA re-replication in MCF 10a normal breast cells | MCF 10A DNA re-replication, Hoechst nuclear intensity, 48 h | Potency, µM (top dose mostly 46.1 µM), inactives show at the highest dose activity, positive = re-replication, actives largely listed as activators | 350,000 compounds, 2.9% hits | AID 624296, 2012; also: % of control where 0% means no effect; nearly all actives have a fitted effect of over 50% in size
12-LOX inh: Primary qHTS assay for inhibitors of human arachidonate 12S-lipoxygenase (ALOX12): Round 2 | 580,000 compounds, 1.1% hits | Potency, µM (titrated, usually from 108 µM), without a hit: top-dose activity change, negative = inhibition, hits mostly inhibitors | AID 1671190, 2021 | Polyunsaturated fatty acid lipoxygenase ALOX12 (Homo sapiens), P18054 | purified 12hLO, xylenol orange hydroperoxide absorbance; also: % is scaled to controls: 0 for no effect and ±100 for the full control effect
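Purified human 12hLO (150 nM final) in 25 mM Hepes, 0.01% Triton X-100, pH 7.0 was preincubated 15 min at room temperature with compound. Then 40 uM arachidonic acid was added, 30 min. Hydroperoxide was read by Fe-XO absorbance ratio 573/405 nm.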
KB-V1 cytotox: qHTS assay for MDR1-selective chemotherapeutics: Primary screen using the drug-selected MDR subline cells KB-V1; Potency, µM (series often up to 46.1 µM), most hits filed as cytotoxic; 400,000 compounds, 3.4% hits; AID 1347076, 2019; KB-V1 MDR cells viability, CellTiter-Glo, 72 h; also: % is scaled to controls: 0 for no effect and ±100 for the full control effect; nearly all actives have a fitted effect of over 60% in size
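Cytotoxicity via CellTiter-Glo luminescence after 72 h compound exposure at 37 degrees C. Cells: drug-selected KB-V1 line, DMEM phenol-red free plus 10% FBS. Compounds tested at multiple concentrations; normalized data fitted to concentration-effect curves.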
PINK1 modulator: A Quantitative High throughput Screen to Identify Chemical Modulators of PINK1 Expression. Potency, µM (highest dose often 76.6 µM), for inactives: top-dose activation (PINK1 increase), usual class: activators. PINK1 immunofluorescence, high-content cytometry, 24 h. 410,000 compounds, 0.2% hits; active = well fitted activation curve with a large enough effect; inconclusive = small, poorly fitted or top-dose-only effect; cell line not stated here; also: % of control where 0% means no effect; nearly all actives have a fitted effect of over 65% in size
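Decision-based qHTS: stable cells, 24 h exposure to five compound concentrations, CCCP as control. Fixed cells stained for PINK1 plus nuclear, mitochondrial and cell markers, cytometer read.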
SW480 rereplic: A quantitative high throughput screen for small molecules that induce DNA re-replication in SW480 colon adenocarcinoma cells; 340,000 compounds, 1.8% hits; SW480 DNA re-replication, Hoechst DNA content imaging, 48 h; Potency, µM (series often up to 46.1 µM), inactives show at the top dose re-replication activation, actives largely listed as activators; also: % of control where 0% means no effect; nearly all actives have a fitted effect of over 55% in size
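Compounds, transferred as 23 nL by pin tool, were incubated with cells for 48 hr; DNA content per nucleus was then quantified by Hoechst staining and fluorescence plate imaging.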
KB-3-1 cytotox: qHTS assay for MDR1-selective chemotherapeutics: Primary screen using the parental adenocarcinoma cell KB-3-1. KB-3-1 viability, CellTiter-Glo ATP luminescence, 72 h. Potency, µM (doses to about 46.1 µM), most hits filed as cytotoxic. 400,000 compounds, 1.4% hits; also: % is scaled to controls: 0 for no effect and ±100 for the full control effect; nearly all actives have a fitted effect of over 60% in size
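Parental KB-3-1 adenocarcinoma cells in phenol-red-free DMEM with 10% FBS were pin-treated with compounds at several concentrations, incubated 72 h at 37 °C, and viability read by CellTiter-Glo luminescence; concentration-effect curves were fitted after normalization.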
* = called active by the depositor; i = inactive; ? = inconclusive; · = no result given; [ ] = dose if it differs, or a comment. Unless noted, calls follow the shape of the dose curve; as a rule, active = well fitted curve in the direction sought with a large enough effect; inconclusive = small, poorly fitted or top-dose-only effect, or another doubt; inactive = no such curve, though single readings can be large; an effect the other way counts as inactive or inconclusive. Potency is read from the fitted curve at half-maximal effect.

SMILES	MCF10A rerep	12-LOX inh	KB-V1 cytotox	PINK1 modulator	SW480 rereplic	KB-3-1 cytotox
COc1cccc(-c2cc(NC=O)c3ncc(-c4ccc(C(C)=O)cc4)n3c2)c1	·	-10%	18µM*	-1%	·	5.2µM*
FC(F)(F)c1cccc(CSc2nnc(-c3ccncc3)n2-c2ccc(Br)cc2)c1	·	18%	·	·	·	·
O=C(CN1C(=O)COc2ccc(Cl)cc21)Nc1nccs1	13%	11%	?	9%	6%	i
c1ccc(-c2nc(NCc3cccnc3)c3oc4ccccc4c3n2)cc1	?	16µM*	?	0%	16%	i
CCOC(=O)c1c(NC(=O)C(=O)N/N=C/c2ccccc2O)sc2c1CCCCC2	-1%	-14%	3.7µM*	10%	?	?
CCCc1cc(=O)n2[nH]cc(-c3ccc(Cl)cc3)c2n1	?	0%	7.3µM*	?	18µM*	16µM*
C=CCNC(=S)NNC(=O)c1ccc(OCC)cc1	5%	2%	i	0%	?	i
CCOC(=O)N1CCN(C(=O)C2CCCN(S(=O)(=O)c3ccc(C)cc3)C2)CC1 (stereo unspecified)	-4%	23%	3.7µM*	-4%[38.3 µM]	-6%	i
CCOC(=O)c1ccc(NC(=O)c2c(NC(=O)CCC(=O)O)sc3c2CCCCC3)cc1	?	20µM*	i	1%	19%	i
Oc1ccc2ccccc2c1CN(Cc1ccccc1)Cc1ccccc1	·	3.2µM*	·	·	·	·
C/C(=N\NC(=O)CCC(=O)NCc1ccccc1)c1ccc(Cl)cc1	·	27%	·	·	·	·
c1ccc2c(c1)nc(N1CCCCCC1)c1ccccc12	?	?	i	?	?	i
COc1ccc(S(=O)(=O)N2CCN(C(=O)NC3CCCCC3)CC2)cc1OC	4%	1%	16µM*	-3%[38.3 µM]	1%	i
C=CCOc1ccc(C(=O)Nc2ccccc2C(=O)NCc2cccnc2)cc1	?	?	3.7µM*	12%	?	5.2µM*
O=C(CCNc1nc(Cl)nc2nc[nH]c12)NCCc1c[nH]c2ccccc12	·	6%	·	·	·	·
COc1cc(C2CC(=O)Oc3c2c(=O)[nH]c2ccccc32)cc2c1OCO2 (stereo unspecified)	·	17%	·	·	·	·
O=P(OC1CCCCC1)(OC1CCCCC1)C(O)c1ccccc1 (stereo unspecified)	1%	-1%	9.2µM*	5%[38.3 µM]	-11%	i
Cc1cccn2c(=O)c3cc(C(=O)NCCN4CCOCC4)n(C)c3nc12	?	-10%	?	2%	?	i
Cc1ccc(CNC(=O)N2CCC3(CC2)Nc2ccccc2-n2cccc23)cc1	·	-17%	·	·	·	·
CS(=O)(=O)N(CC(=O)Nc1ccc(S(=O)(=O)N2CCOCC2)cc1)c1cccc(F)c1	?	-39%	i	1%	23µM*	i
O=c1c(-c2ccccc2)coc2cc(OCc3cccc4ccccc34)ccc12	·	-1%	·	·	·	·
Cc1c(-c2ccccc2)sc2nc[nH]c(=S)c12	3%	-19%	12µM*	-1%	-4%	?
